This is an account of results in PubChem BioAssay (EPA / NIEHS).

A short description of experiment [1]: TOX21_p53_BLA_p2_viability: Viability Assessment in the Tox21 HCT-116 p53 Agonism Beta-lactamase Assay, Phase 2 (AID 2283591).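 Note: actives lower the ATP signal meaning cytotoxicity.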 In outline:
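HCT-116 p53-bla cells (4000/well) rested 5 h at 37C, then received compounds in DMSO (217-fold dilution) for 16 h at 37C, 5% CO2. After the CCF4 read, CellTiter-Glo was added; ATP luminescence was read after 30 min at room temperature.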

Experiment [2] concerns the target Cellular tumor antigen p53 (Homo sapiens) (UniProt P04637). Put plainly: TOX21_p53_BLA_p2_ratio: Tox21 HCT-116 p53 Agonism Beta-lactamase Assay, Ratio, Phase 2 (AID 2283592). In outline:
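An inducible beta-lactamase reporter in HCT116 cells signals p53 pathway activation. After 16 h chemical exposure at 37C, cells load CCF4-AM substrate for 2 h at room temperature; activity is the cleaved/uncleaved emission ratio relative to DMSO.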

Experiment [3] is described as follows: TOX21_p53_BLA_p3_viability: Viability Assessment in the Tox21 HCT-116 p53 Agonism Beta-lactamase Assay, Phase 3 (AID 2283593).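 Note: cells exposed to compound for 16 h before reading.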 In outline: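 HCT-116 cells (4000/well) rested 5 h at 37C, then got DMSO compounds by pin tool (217-fold dilution) for 16 h at 37C, 5% CO2. After the bla read, CellTiter-Glo was added and luminescence read at 30 min, room temperature.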

For experiment [4], the target named is Cellular tumor antigen p53 (Homo sapiens) (UniProt P04637). Put plainly: TOX21_p53_BLA_p3_ratio: Tox21 HCT-116 p53 Agonism Beta-lactamase Assay, Ratio, Phase 3 (AID 2283596). In a few lines:
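HCT116 p53-bla cells (4000/well) given compound in DMSO (217-fold dilution) after 5 h, incubated 16 h at 37C. CCF4-AM substrate 2 h at room temperature; 460/530 nm emission ratio, gain fitted against DMSO.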

A short description of experiment [5]: TOX21_p53_BLA_p4_viability: Viability Assessment in the Tox21 HCT-116 p53 Agonism Beta-lactamase Assay, Phase 4 (AID 2283597).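 Note: hits lower the luminescence signal meaning cytotoxicity.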 In outline:
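Compound exposure of HCT116 cells lasts 16 h at 37C, 5% CO2, with DMSO stocks diluted 217-fold. Cellular ATP is then quantified by CellTiter-Glo luminescence after 30 min at room temperature.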

Experiment [6] deals with Cellular tumor antigen p53 (Homo sapiens) (UniProt P04637). Put plainly: TOX21_p53_BLA_p5_ratio: Tox21 HCT-116 p53 Agonism Beta-lactamase Assay, Ratio, Phase 5 (AID 2283599). In a few lines: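 HCT-116 cells carrying a p53-inducible beta-lactamase reporter were seeded at 4000 cells/well and dosed after 5 h with compound in DMSO (217-fold dilution). After 16 h at 37C, CCF4-AM substrate was added for 2 h, and the 460/530 nm emission ratio was scored as gain-of-signal versus DMSO.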

Experiment [7] is described as follows: TOX21_p53_BLA_p5_viability: Viability Assessment in the Tox21 HCT-116 p53 Agonism Beta-lactamase Assay, Phase 5 (AID 2283600). In outline:
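Counter-readout for cytotoxicity: ATP-dependent luminescence from CellTiter-Glo, read in the beta-lactamase wells after 30 min at RT, following a 16 h compound exposure at 37C.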

Experiment [8] addresses Cellular tumor antigen p53 (Homo sapiens) (UniProt P04637). Put plainly: TOX21_p53_BLA_p4_ratio: Tox21 HCT-116 p53 Agonism Beta-lactamase Assay, Ratio, Phase 4 (AID 2283601). In a few lines:
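HCT116 cells carrying an inducible beta-lactamase reporter were plated at 4000 cells/well, rested 5 h, then exposed to compounds in DMSO (217-fold dilution) for 16 h at 37C. CCF4-AM substrate was loaded 2 h at room temperature; 460/530 nm emission ratio scored gain-of-signal versus DMSO.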

Results filed as inconclusive are left out. Calls of active or inactive are those of the source. Rule for the calls: active = hit-call score of the fitted dose curve at least 0.9, where 1 is the maximum; inconclusive = response in the unintended direction; inactive = score below 0.9.

Chain of Cellular tumor antigen p53 (Homo sapiens) (P04637 whole entry, looked up): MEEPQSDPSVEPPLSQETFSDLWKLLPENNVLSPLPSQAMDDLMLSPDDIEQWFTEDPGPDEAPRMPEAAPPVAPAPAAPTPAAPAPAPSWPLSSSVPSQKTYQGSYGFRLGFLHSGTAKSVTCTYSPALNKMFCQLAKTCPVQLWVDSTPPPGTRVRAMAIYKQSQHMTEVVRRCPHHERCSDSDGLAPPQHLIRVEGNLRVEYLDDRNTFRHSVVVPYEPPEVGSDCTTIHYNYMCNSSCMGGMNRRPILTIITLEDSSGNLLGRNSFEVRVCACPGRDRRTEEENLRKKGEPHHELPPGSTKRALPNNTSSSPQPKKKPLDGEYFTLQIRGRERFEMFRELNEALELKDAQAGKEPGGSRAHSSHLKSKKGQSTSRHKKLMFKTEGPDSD

As for `C[C@@H](NCCCc1cccc(C(F)(F)F)c1)c1cccc2ccccc12`, the AC50 was 21.4 µM (active) in experiment [1]; 39 µM (active) in experiment [2]; 30 µM (active) in experiment [3]; 40.2 µM (active) in experiment [4]; 15.2 µM (active) in experiment [5]; 25.1 µM (active) in experiment [8]. Moreover, the outcome in experiment [6] and in experiment [7] was inactive.

As to `Cc1ccc(-n2nc(C(C)(C)C)cc2NC(=O)Nc2ccc(OCCN3CCOCC3)c3ccccc23)cc1`, the molecule was classed as inactive in experiment [1], in experiment [2], in experiment [3], in experiment [4], in experiment [5] and in experiment [6]. For the same molecule, the call in experiment [7] and in experiment [8] was inactive.

`COc1c(C)c2c(c(O)c1C/C=C(\C)CCC(=O)O)C(=O)OC2`: the molecule was classed as inactive in experiment [1], in experiment [3] and in experiment [7]. The AC50 in experiment [2] is 0.0608 µM (active); in experiment [4] it was 0.102 µM (active); in experiment [5] it was 0.224 µM (active); in experiment [6], 0.127 µM (active); in experiment [8], 0.091 µM (active).

Turning to `O=C(Nc1ncc([N+](=O)[O-])s1)c1cccs1`, the molecule was called inactive in experiment [1], in experiment [4], in experiment [6], in experiment [7] and in experiment [8]. Besides, the AC50 in experiment [2] was 25 µM (active); in experiment [3], 8.44 µM (active); in experiment [5], 13.4 µM (active).

`CC(C(=O)O)c1ccc(C2CCCCC2)c2ccccc12` (centres undefined): the molecule was classed as inactive in experiment [1], in experiment [2], in experiment [3], in experiment [4], in experiment [6] and in experiment [7]. In addition, the result in experiment [8] was inactive. The AC50 in experiment [5] is 31.1 µM (active).

Regarding `CN(C)CCN(C)CCN(C)C`, the result in experiment [1], in experiment [2], in experiment [3], in experiment [4], in experiment [5] and in experiment [6] was inactive. Besides, the result in experiment [7] and in experiment [8] was inactive.

As for `O=C(O)c1cc(=O)c2c3nc4ccccc4oc-3cc(=O)c2[nH]1`, the molecule was called inactive in experiment [1], in experiment [2], in experiment [3], in experiment [4], in experiment [5] and in experiment [6]. In addition, the result in experiment [7] and in experiment [8] was inactive.

In the case of `O[C@@H](c1cc(C(F)(F)F)nc2c(C(F)(F)F)cccc12)[C@H]1CCCCN1`, the AC50 in experiment [1] was 32.7 µM (active); in experiment [2], 28.9 µM (active); in experiment [3], 34 µM (active); in experiment [4], 43.6 µM (active); in experiment [5] it was 24.6 µM (active); in experiment [6], 42.9 µM (active). Besides, the AC50 is 22 µM (active) in experiment [7] and 39.6 µM (active) in experiment [8].

For `CCCCCCCC[N+](CCCCCCCC)(CCCCCCCC)CCCCCCCC`, the AC50 in experiment [1] was 18.9 µM (active); in experiment [2], 54.8 µM (active); in experiment [3], 29.3 µM (active); in experiment [4], 56.2 µM (active); in experiment [5], 36.2 µM (active); in experiment [6], 64.1 µM (active). The AC50 in experiment [7] is 34 µM (active); in experiment [8] it was 64.5 µM (active).

For the molecule `O=C(O)CCC(=O)C(=O)O`, the outcome in experiment [1], in experiment [2], in experiment [3], in experiment [4], in experiment [5] and in experiment [6] was inactive. Besides, the molecule was classed as inactive in experiment [7] and in experiment [8].

Take `C/C(=C(\CCOC(=O)c1ccccc1)SS/C(CCOC(=O)c1ccccc1)=C(/C)N(C=O)Cc1cnc(C)nc1N)N(C=O)Cc1cnc(C)nc1N`: the result in experiment [1], in experiment [2], in experiment [3], in experiment [4], in experiment [5] and in experiment [6] was inactive. Also, the result in experiment [7] and in experiment [8] was inactive.

`O=C(N/N=C/c1ccccc1O)c1ccncc1`: the call in experiment [1], in experiment [2], in experiment [3], in experiment [4], in experiment [6] and in experiment [7] was inactive. In addition, the result in experiment [8] was inactive. For the same molecule, the AC50 in experiment [5] was 8.16 µM (active).

Regarding `O=c1cccccc1O`, the molecule was classed as inactive in experiment [1], in experiment [2], in experiment [3], in experiment [4], in experiment [5] and in experiment [6]. In addition, the outcome in experiment [7] and in experiment [8] was inactive.
